Measured values taken from PubChem BioAssay (EPA / NIEHS).
Records with an inconclusive call do not appear. Calls of active or inactive are those of the source. How the source made its calls, unless noted: active means hit-call score of the fitted dose curve at least 0.9, where 1 is the maximum; inactive means score below 0.9.

Tests used:
[1] = target: Estrogen receptor (Homo sapiens) (UniProt P03372); test: CCTE_Deisenroth_AIME_384WELL_LUC_Active: CCTE's 384-well Estrogen Receptor Transactivation Assay with AIME metabolic competence (ERTA luciferase; metabolism positive), Deisenroth Lab (AID 2284030; active means hit-call score of the fitted dose curve at least 0.9, where 1 is the maximum)
Chain of Estrogen receptor (Homo sapiens) (P03372 whole entry, looked up): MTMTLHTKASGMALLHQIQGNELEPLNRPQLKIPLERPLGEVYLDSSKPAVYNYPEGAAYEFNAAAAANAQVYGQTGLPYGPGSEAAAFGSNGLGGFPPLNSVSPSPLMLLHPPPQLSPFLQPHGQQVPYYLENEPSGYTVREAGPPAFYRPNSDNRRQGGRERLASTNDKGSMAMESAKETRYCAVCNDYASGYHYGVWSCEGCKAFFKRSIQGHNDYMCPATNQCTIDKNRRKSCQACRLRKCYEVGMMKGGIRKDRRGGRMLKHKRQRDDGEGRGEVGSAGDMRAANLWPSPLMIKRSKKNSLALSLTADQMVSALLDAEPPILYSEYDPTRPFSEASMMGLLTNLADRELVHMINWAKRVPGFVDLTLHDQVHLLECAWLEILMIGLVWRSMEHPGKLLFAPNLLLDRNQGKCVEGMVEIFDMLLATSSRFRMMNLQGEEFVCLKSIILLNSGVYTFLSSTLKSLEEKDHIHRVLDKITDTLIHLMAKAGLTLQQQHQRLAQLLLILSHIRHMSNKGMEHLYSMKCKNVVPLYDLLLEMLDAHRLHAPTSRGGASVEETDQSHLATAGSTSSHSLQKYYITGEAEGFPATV
In short: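 Test chemicals (10-point series, 0.002 - 200 uM) were preincubated 2 hours with alginate-immobilized phenobarbital/beta-naphthoflavone-induced male Sprague Dawley rat liver S9; conditioned medium then went onto VM7Luc4E2 breast cells for 24 hour. Luciferase gain-of-signal fitted relative to 17beta-estradiol.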

[2] = CCTE_Deisenroth_AIME_384WELL_CTox_Active: Cytotoxicity Assessment (CTOX) in CCTE's 384-well Estrogen Receptor Transactivation Assay with AIME metabolic competence (metabolism positive), Deisenroth Lab (AID 2284037; active means hit-call score of the fitted dose curve at least 0.9, where 1 is the maximum;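 further: chemicals first conditioned 2 h by alginate-bound induced rat liver S9 before cells; activity means signal loss indicating cell death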)
In short: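 VM7Luc4E2 breast cells received medium pre-incubated 2 h with chemical over alginate microspheres holding induced male Sprague Dawley rat liver S9; viability read 24 h later by protease-substrate fluorescence. Loss of signal, bidirectional fit, 0.002–200 uM.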

[3] = target: Estrogen receptor (Homo sapiens) (UniProt P03372); test: CCTE_Deisenroth_AIME_384WELL_LUC_Inactive: CCTE's 384-well Estrogen Receptor Transactivation Assay without AIME metabolic competence (ERTA luciferase; metabolism negative), Deisenroth Lab (AID 2284038; active means hit-call score of the fitted dose curve at least 0.9, where 1 is the maximum;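 further: hits raise estrogen receptor luciferase signal so potencies reflect agonists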)
In short: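 VM7Luc4E2 ER transactivation, luciferase bioluminescence after 24 h, using medium pre-incubated 2 h with S9-free alginate microspheres. Concentrations 0.002–200 uM; gain of signal fitted relative to 17beta-estradiol.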

[4] = CCTE_Deisenroth_AIME_384WELL_CTox_Inactive: Cytotoxicity Assessment (CTOX) in CCTE's 384-well Estrogen Receptor Transactivation Assay without AIME metabolic competence (metabolism negative), Deisenroth Lab (AID 2284039; active means hit-call score of the fitted dose curve at least 0.9, where 1 is the maximum;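 further: cell viability via live-cell protease substrate cleaved to fluorescent probe; cells exposed 24 h to medium preincubated 2 h with alginate-water beads without S9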)
In short: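 Fluorescence from a live-cell protease substrate, read after 24 h in VM7Luc4E2 cells, indicated viability. Test medium came from a 2 h AIME step without hepatic S9 (alginate-water microspheres); concentrations spanned 0.002 - 200 uM, single technical replicate per run.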

[5] = target: Estrogen receptor (Homo sapiens) (UniProt P03372); test: CCTE_Deisenroth_AIME_384WELL_LUC_Shift: CCTE's 384-well Estrogen Receptor Transactivation Assay with AIME metabolic competence data shift (ERTA luciferase; difference in metabolism positive and negative), Deisenroth Lab (AID 2284041);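 further: shift is response with S9 minus without S9 so positive means metabolism raised ER signal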
In short: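 Here, parent compounds undergo 2 h phase I metabolism by PB/BNF-induced rat S9 before 24 h transactivation in VM7Luc4E2 cells; the curve models S9-positive minus S9-negative response over a 10-point series.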

[6] = CCTE_Shafer_MEA_acute_burst_duration_mean: CCTE's Neural Acute Assay for Mean Burst Duration, Shafer Lab (AID 2284014);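 further: hits are decreases in mean burst duration relative to DMSO controls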
In short: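 Acute exposure of mature rat cortical networks (DIV 13 or 15) grown on microelectrode arrays to 0.03-40 uM compound. Mean burst duration compared with the 40-min pre-dose baseline over a 40-min post-dose recording at 37 C.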

[7] = CCTE_Shafer_MEA_acute_per_burst_spike_number_mean: CCTE's Neural Acute Assay for Average Number of Spikes Per Burst, Shafer Lab (AID 2284015);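 further: hits are decreases in mean spikes per burst versus baseline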
In short: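 We recorded spontaneous network firing of rat cortical neurons for 40 min before and 40 min during exposure to compound at 0.03-40 uM, at 37 C. Spikes were detected adaptively at 8x rms noise, and the change in average spikes per burst was fitted against DMSO.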

[8] = CCTE_Shafer_MEA_acute_interburst_interval_mean: CCTE's Neural Acute Assay for Mean Interburst Interval, Shafer Lab (AID 2284016);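 further: percent change of mean interburst interval versus each well's own pre-dose baseline; curves fitted for decrease in interburst interval relative to DMSO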
In short: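 MEA recording of spontaneous network bursting in primary rat cortical cultures; mean interburst interval was compared before and after a 40-min compound exposure (0.03-40 uM) and expressed as percent change, relative to DMSO.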

[9] = CCTE_Shafer_MEA_acute_burst_percentage_mean: CCTE's Neural Acute Assay for Percentage of Spikes in a Burst, Shafer Lab (AID 2284017);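 on AC50: curve fitted for loss of signal so potency reflects decreased burst percentage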
In short: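 Compounds were tested at 0.03-40 uM on primary rat cortical neuron networks grown over microelectrodes, with at least three wells per compound. Spontaneous firing was recorded for 40 min before and 40 min after dosing, and the change in burst percentage was computed per well.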

[10] = CCTE_Shafer_MEA_acute_burst_percentage_std: CCTE's Neural Acute Assay for Standard Deviation of Burst Percentage, Shafer Lab (AID 2284018);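 further: fitted in the negative direction so actives lower burst percentage SD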
In short: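 Primary rat cortical neurons on 16-electrode MEA wells were recorded 40 min at baseline (DIV 13 or 15), then 40 min after compound (0.03-40 uM), at 37 C. Well value is SD across electrodes of spikes-in-bursts/total spikes; endpoint is percent change, DMSO-referenced.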

[11] = CCTE_Shafer_MEA_acute_per_network_burst_spike_number_mean: CCTE's Neural Acute Assay for Average Number of Spikes in a Network Burst, Shafer Lab (AID 2284019);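 on AC50: curve fitted for loss of signal so actives reduce spikes per network burst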
In short: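 Acute exposure of rat primary cortical networks (DIV 13/15) on MEAs; adaptive spike detection at 8x rms noise, 37 C. Percent change in spikes per network burst after 40 min with compound (0.03-40 uM), negative direction vs DMSO.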

[12] = CCTE_Shafer_MEA_acute_per_network_burst_spike_number_std: CCTE's Neural Acute Assay for Standard Deviation of Number of Spikes in a Network Burst, Shafer Lab (AID 2284020);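 further: fitted for decrease in spike-number SD versus DMSO so actives lower it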
In short: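 Acute MEA exposure, rat cortical neurons, 0.03-40 uM. Per-well % change versus own baseline; DMSO as negative control.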

[13] = CCTE_Shafer_MEA_acute_per_network_burst_electrodes_number_mean: CCTE's Neural Acute Assay for Mean Number of Electrodes in a Network Burst, Shafer Lab (AID 2284021);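 further: curves fitted for decreases only so hits reduce electrodes per burst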
In short: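 Rat primary cortical neurons on 16-electrode MEA wells were recorded 40 min at baseline on DIV 13 or 15, then 40 min after compound (0.03-40 uM), at 37 C. Value is percent change per well, fitted in loss direction versus DMSO.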

[14] = CCTE_Shafer_MEA_acute_network_burst_percentage: CCTE's Neural Acute Assay for Percentage of Network Bursts, Shafer Lab (AID 2284022);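 further: curves fitted for loss so actives lower network burst percentage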
In short: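 Primary rat cortical neurons on 16-electrode MEA wells, treated on DIV 13 or 15 with compound (0.03-40 uM); 40-min baseline and 40-min post-exposure recordings at 37 C. Value is percent change in spikes within network bursts versus baseline, DMSO negative control.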

[15] = CCTE_Shafer_MEA_acute_cross_correlation_area: CCTE's Neural Acute Assay for Area of Cross Correlation, Shafer Lab (AID 2284024);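 further: area under pooled inter-electrode spike cross-correlation near zero lag as percent change from own baseline; curves fitted for loss of cross-correlation area so actives lower synchrony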
In short: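 Primary rat cortical neurons on 48-well MEA plates (16 electrodes/well) were recorded 40 min at baseline on DIV 13 or 15, then 40 min with compound (0.03-40 uM) at 37 C; cross-correlation area expressed as percent change from baseline.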

[16] = CCTE_Shafer_MEA_acute_cross_correlation_HWHM: CCTE's Neural Acute Assay for Cross Correlation at Half Width at Half Maximum, Shafer Lab (AID 2284026);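 further: percent change per well from pre-dose baseline in spike cross-correlogram half width; hits are a decrease in cross-correlogram half width relative to DMSO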
In short: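 Primary rat cortical neurons on 16-electrode MEA wells; 40-min baseline on DIV 13 or 15, then 40-min recording with compound (0.03-40 uM) at 37 C. HWHM of spike cross-correlogram expressed as percent change from baseline per well, DMSO reference.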

[17] = CCTE_Shafer_MEA_acute_synchrony_index: CCTE's Neural Acute Assay for Synchrony, Shafer Lab (AID 2284027);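 further: network synchrony index of spontaneous spiking in primary rat cortical neurons on MEAs; fitted for loss of signal so actives lower synchrony relative to DMSO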
In short: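 The synchrony index is taken as percent change per well between a 40 min baseline and a 40 min recording with compound (0.03–40 uM), at 37C. Rat cortical cultures on multiwell MEAs at DIV 13 or 15, spike threshold 8× rms noise.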

[18] = CCTE_Shafer_MEA_dev_firing_rate_mean: CCTE's Neural Network Formation Assay for Mean Firing Rate, Shafer Lab (AID 2284031);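 further: AUC of well mean spike rate recorded on DIV 5 7 9 and 12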
In short: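 Spike frequency (spikes/recording length, averaged over active electrodes) was recorded on days 5, 7, 9 and 12 and collapsed to AUC; rat cortical cultures received compound continuously over 12 days of network development.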

[19] = CCTE_Shafer_MEA_dev_burst_rate: CCTE's Neural Network Formation Assay for Burst Rate, Shafer Lab (AID 2284042)
In short: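 Developmental network assay measuring how 12-day exposure of rat cortical neuron cultures alters bursting on extracellular MEA recordings. Values are AUC of well-mean burst rate across four recording days, relative to DMSO vehicle.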

[20] = CCTE_Shafer_MEA_dev_bursting_electrodes_number: CCTE's Neural Network Formation Assay for Number of Bursting Electrodes, Shafer Lab (AID 2284043; active means hit-call score of the fitted dose curve at least 0.9, where 1 is the maximum;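 further: potency is for loss of bursting electrodes relative to DMSO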)
In short: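 Counted: electrodes with burst rate ≥1 per 2 min in each well. Cells: primary rat cortex, 1.5 x 10^5/well, on 16-electrode MEA wells. Exposure: DIV 0–12, compound renewed DIV 5 and 9. Recording days 5, 7, 9, 12; AUC vs DMSO baseline.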

## CCN(CCO)CCO
[1]
  outcome: inactive
[2]
  outcome: inactive
[3]
  outcome: inactive
[4]
  outcome: inactive
[5]
  outcome: inactive

## O=C(Cc1ccccc1)OCCc1ccccc1
[6]
  outcome: inactive
[7]
  outcome: inactive
[8]
  outcome: inactive
[9]
  outcome: inactive
[10]
  outcome: inactive
[11]
  outcome: inactive
[12]
  outcome: inactive
[13]
  outcome: inactive
[14]
  outcome: inactive
[15]
  outcome: inactive
[16]
  outcome: inactive
[17]
  outcome: inactive

## CC1(C)[C@H](C(=O)O[C@H](C#N)c2cccc(Oc3ccccc3)c2)[C@@H]1/C=C(\Cl)C(F)(F)F
[6]
  AC50: 0.761 µM (active)
[7]
  AC50: 0.679 µM (active)
[8]
  AC50: 1.29 µM (active)
[9]
  AC50: 0.841 µM (active)
[10]
  outcome: inactive
[11]
  AC50: 0.553 µM (active)
[12]
  AC50: 0.427 µM (active)
[13]
  AC50: 0.818 µM (active)
[14]
  AC50: 0.551 µM (active)
[15]
  AC50: 0.0359 µM (active)
[16]
  AC50: 23.7 µM (active)
[17]
  AC50: 0.45 µM (active)
[18]
  outcome: inactive
[19]
  outcome: inactive
[20]
  AC50: 12.9 µM (active)

## O=C(O)COc1ccc(Cl)cc1
[1]
  outcome: inactive
[3]
  outcome: inactive
[4]
  outcome: inactive
[5]
  outcome: inactive

## Clc1cccc(Cl)c1Cl
[6]
  outcome: inactive
[7]
  outcome: inactive
[8]
  outcome: inactive
[9]
  outcome: inactive
[10]
  outcome: inactive
[11]
  outcome: inactive
[12]
  outcome: inactive
[13]
  outcome: inactive
[14]
  outcome: inactive
[15]
  outcome: inactive
[16]
  outcome: inactive
[17]
  outcome: inactive

## Oc1ccc(Cc2ccc(O)cc2)cc1
[6]
  outcome: inactive
[7]
  AC50: 25.3 µM (active)
[8]
  outcome: inactive
[9]
  outcome: inactive
[10]
  outcome: inactive
[11]
  outcome: inactive
[12]
  outcome: inactive
[13]
  outcome: inactive
[14]
  outcome: inactive
[15]
  AC50: 0.00164 µM (active)
[16]
  outcome: inactive
[17]
  outcome: inactive

## Oc1cc(Cl)c(Cl)cc1Cl
[6]
  outcome: inactive
[7]
  outcome: inactive
[8]
  outcome: inactive
[9]
  AC50: 36.5 µM (active)
[10]
  AC50: 32.6 µM (active)
[11]
  outcome: inactive
[12]
  outcome: inactive
[13]
  outcome: inactive
[14]
  outcome: inactive
[15]
  outcome: inactive
[16]
  AC50: 30.2 µM (active)
[17]
  AC50: 30.5 µM (active)
[2]
  AC50: 100 µM (active)
[4]
  outcome: inactive

## CS(=O)(=O)c1ccc(C(=O)C2C(=O)CCCC2=O)c(Cl)c1COCC(F)(F)F
[6]
  outcome: inactive
[7]
  outcome: inactive
[8]
  outcome: inactive
[9]
  outcome: inactive
[10]
  outcome: inactive
[11]
  outcome: inactive
[12]
  outcome: inactive
[13]
  outcome: inactive
[14]
  outcome: inactive
[15]
  outcome: inactive
[16]
  outcome: inactive
[17]
  outcome: inactive
[18]
  outcome: inactive
[19]
  outcome: inactive

## Cc1ccccc1OP(=O)(Oc1ccccc1C)Oc1ccccc1C
[6]
  AC50: 21.7 µM (active)
[7]
  AC50: 27.8 µM (active)
[8]
  AC50: 23.5 µM (active)
[9]
  AC50: 26.3 µM (active)
[10]
  AC50: 24.2 µM (active)
[11]
  outcome: inactive
[12]
  outcome: inactive
[13]
  outcome: inactive
[14]
  outcome: inactive
[15]
  outcome: inactive
[16]
  AC50: 23.1 µM (active)
[17]
  AC50: 28.1 µM (active)
[18]
  outcome: inactive
[19]
  outcome: inactive
[20]
  AC50: 15 µM (active)

## CCOc1ccc(N)cc1
[1]
  outcome: inactive
[2]
  outcome: inactive
[3]
  outcome: inactive
[4]
  outcome: inactive
[5]
  outcome: inactive

## CC(C)(C)c1ccccc1O
[6]
  outcome: inactive
[7]
  outcome: inactive
[8]
  outcome: inactive
[9]
  AC50: 20 µM (active)
[10]
  AC50: 31.8 µM (active)
[11]
  outcome: inactive
[12]
  outcome: inactive
[13]
  outcome: inactive
[14]
  outcome: inactive
[15]
  outcome: inactive
[16]
  AC50: 20 µM (active)
[17]
  AC50: 20 µM (active)
